Data: the supplement of paper PMC10849652
Targets with a hit are over-represented here; the source holds about 7,900 in all. About 0.6% of all pairs of compound and target were hits. A number with no mark means an inactive call.

Columns and labels:
Assay in all cases: log2 fold change, soluble protein after heating vs DMSO (PISA); higher = thermal stabilisation; K562 cells, 10 uM, 30 min; active = over 0.2 and 3.5 SD of the protein, either way, in both replicates (recomputed)
[1] = compound: Cc1ccc(NC(=O)c2ccc(CN3CC[C@H](N(C)C)C3)c(C(F)(F)F)c2)cc1Nc1nccc(-c2cncnc2)n1 [bafetinib]
Method in brief: (§1)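 Soluble protein was defined as the supernatant after 21,000xg for 90 min. It came from K562 cells at 2×10^6 cells/mL given 10 μM compound for 30 min, heated in aliquots for 3 min across 48°C-58°C, pooled, and extracted in PBS with 0.5% NP-40 at 4°C, and was quantified by TMTpro 16plex LC-MS/MS with equalised channel sums. Thermal stability against control samples, from duplicates, is reported as log2 fold change.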

[2] = compound: Cc1cccc(CC(=O)N2CCc3c2ccc(-c2cn(C)c4ncnc(N)c24)c3F)n1
Method in brief: as §1

[3] = compound: Cc1cn(-c2cc(NC(=O)c3ccc(C)c(Nc4nccc(-c5cccnc5)n4)c3)cc(C(F)(F)F)c2)cn1 [nilotinib]
Method in brief: as §1

[4] = compound: Cc1nc(Nc2n[nH]c3c2CN(C(=O)N[C@H](CN(C)C)c2ccccc2)C3(C)C)c2sccc2n1
Method in brief: as §1

[5] = compound: Cc1nc(Nc2ncc(C(=O)Nc3c(C)cccc3Cl)s2)cc(N2CCN(CCO)CC2)n1 [dasatinib]
Method in brief: as §1

[6] = compound: Cc1ncc(-c2ccnc(Nc3ccc(S(C)(=O)=O)cc3)n2)n1C(C)C
Method in brief: as §1

[7] = compound: Cn1cc(-c2ccc3c(c2)CCN3C(=O)Cc2cccc(C(F)(F)F)c2)c2c(N)ncnc21
Method in brief: as §1

[8] = compound: Cn1cc(-c2ccc3nnc(C(F)(F)c4ccc5ncccc5c4)n3n2)cn1
Method in brief: as §1

[9] = compound: Cn1cncc1[C@@](N)(c1ccc(Cl)cc1)c1ccc2c(c1)c(-c1cccc(Cl)c1)cc(=O)n2C [tipifarnib]
Method in brief: as §1

[10] = compound: FC(F)(F)c1ccc(/C=C/c2nc(COc3ccc(CCCCn4ccnn4)cc3)co2)cc1 [mubritinib]
Method in brief: as §1

[11] = compound: NC(=O)Nc1cc(-c2cccc(F)c2)sc1C(=O)N[C@H]1CCCNC1
Method in brief: as §1

[12] = compound: NC(=O)c1cnc(N[C@@H]2CCCC[C@@H]2N)nc1Nc1cccc(-n2nccn2)c1
Method in brief: as §1

[13] = compound: NC1(c2ccc(-c3nc4ccn5c(=O)[nH]nc5c4cc3-c3ccccc3)cc2)CCC1
Method in brief: as §1

[14] = compound: NCC(=O)Nc1ccc(-n2nc(C(F)(F)F)cc2-c2ccc3c(ccc4ccccc43)c2)cc1
Method in brief: as §1

[15] = compound: Nc1ccccc1NC(=O)c1ccc(CNC(=O)OCc2cccnc2)cc1 [entinostat]
Method in brief: as §1

[16] = compound: O=C(CCCCCCC(=O)Nc1ccccc1)NO [vorinostat]
Method in brief: as §1

[17] = compound: O=C(CCCCCCNC(=O)c1cnc(N(c2ccccc2)c2ccccc2Cl)nc1)NO [citarinostat]
Method in brief: as §1

[18] = compound: O=C(O)c1ccc2c(c1)nc(Nc1cccc(Cl)c1)c1ccncc12 [silmitasertib]
Method in brief: as §1

[19] = compound: O=C1NC(=O)C(c2cnc3ccccn23)=C1c1cn2c3c(cc(F)cc13)CN(C(=O)N1CCCCC1)CC2
Method in brief: as §1

[20] = compound: c1cc(OCCN2CCCCC2)cc(-c2n[nH]c3ccc(-c4nnc[nH]4)cc23)c1
Method in brief: as §1

Chain of UniProt Q5T6V5 (Q5T6V5 whole entry, looked up): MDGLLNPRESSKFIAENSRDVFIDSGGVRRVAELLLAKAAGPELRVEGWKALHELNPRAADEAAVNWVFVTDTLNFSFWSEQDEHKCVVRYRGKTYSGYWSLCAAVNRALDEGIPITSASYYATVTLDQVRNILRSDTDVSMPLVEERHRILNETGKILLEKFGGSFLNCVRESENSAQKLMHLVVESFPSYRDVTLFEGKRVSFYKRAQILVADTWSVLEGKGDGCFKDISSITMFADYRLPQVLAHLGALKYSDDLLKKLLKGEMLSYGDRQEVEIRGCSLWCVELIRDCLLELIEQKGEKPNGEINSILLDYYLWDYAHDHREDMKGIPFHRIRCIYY
Chain of UniProt Q9Y646 (Q9Y646 whole entry, looked up): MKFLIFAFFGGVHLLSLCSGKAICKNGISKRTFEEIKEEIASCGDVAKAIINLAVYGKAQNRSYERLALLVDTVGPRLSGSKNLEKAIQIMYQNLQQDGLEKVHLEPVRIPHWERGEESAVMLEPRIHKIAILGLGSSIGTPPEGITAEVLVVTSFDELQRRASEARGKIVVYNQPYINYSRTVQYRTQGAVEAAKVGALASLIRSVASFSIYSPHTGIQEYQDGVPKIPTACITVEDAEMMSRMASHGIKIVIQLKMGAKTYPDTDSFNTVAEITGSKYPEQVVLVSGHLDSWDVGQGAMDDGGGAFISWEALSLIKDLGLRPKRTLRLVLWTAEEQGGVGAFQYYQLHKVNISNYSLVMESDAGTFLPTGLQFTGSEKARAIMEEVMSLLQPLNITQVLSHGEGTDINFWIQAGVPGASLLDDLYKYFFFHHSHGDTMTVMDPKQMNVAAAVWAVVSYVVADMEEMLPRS
Chain of UniProt Q92828 (Q92828 whole entry, looked up): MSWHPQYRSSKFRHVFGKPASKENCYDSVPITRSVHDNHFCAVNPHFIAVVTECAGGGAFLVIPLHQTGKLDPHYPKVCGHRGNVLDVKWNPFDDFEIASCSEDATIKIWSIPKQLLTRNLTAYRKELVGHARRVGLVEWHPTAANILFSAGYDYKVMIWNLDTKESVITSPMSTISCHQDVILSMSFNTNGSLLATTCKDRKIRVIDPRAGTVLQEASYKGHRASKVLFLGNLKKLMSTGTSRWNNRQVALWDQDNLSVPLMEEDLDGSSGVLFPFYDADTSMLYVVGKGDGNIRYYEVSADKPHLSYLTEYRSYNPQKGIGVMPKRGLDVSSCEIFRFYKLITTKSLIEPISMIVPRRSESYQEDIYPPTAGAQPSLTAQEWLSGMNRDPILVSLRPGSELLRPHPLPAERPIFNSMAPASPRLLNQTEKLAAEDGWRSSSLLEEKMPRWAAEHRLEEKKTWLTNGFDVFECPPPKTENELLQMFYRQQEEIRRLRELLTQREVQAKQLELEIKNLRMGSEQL
Chain of UniProt O95628 (O95628 whole entry, looked up): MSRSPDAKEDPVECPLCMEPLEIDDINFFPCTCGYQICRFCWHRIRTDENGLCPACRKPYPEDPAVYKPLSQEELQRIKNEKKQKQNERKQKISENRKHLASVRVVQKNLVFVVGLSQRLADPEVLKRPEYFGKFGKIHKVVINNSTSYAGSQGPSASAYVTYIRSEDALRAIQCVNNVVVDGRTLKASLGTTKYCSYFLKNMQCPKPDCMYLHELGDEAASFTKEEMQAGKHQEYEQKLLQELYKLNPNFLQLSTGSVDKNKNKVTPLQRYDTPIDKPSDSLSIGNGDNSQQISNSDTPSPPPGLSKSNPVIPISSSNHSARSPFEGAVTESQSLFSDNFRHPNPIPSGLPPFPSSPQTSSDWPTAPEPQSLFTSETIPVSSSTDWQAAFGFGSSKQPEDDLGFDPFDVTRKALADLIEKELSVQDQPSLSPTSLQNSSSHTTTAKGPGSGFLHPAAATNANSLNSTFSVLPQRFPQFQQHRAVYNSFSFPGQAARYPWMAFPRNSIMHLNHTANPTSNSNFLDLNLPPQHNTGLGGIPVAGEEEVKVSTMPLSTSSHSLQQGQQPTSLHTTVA
Chain of UniProt P30305 (P30305 whole entry, looked up): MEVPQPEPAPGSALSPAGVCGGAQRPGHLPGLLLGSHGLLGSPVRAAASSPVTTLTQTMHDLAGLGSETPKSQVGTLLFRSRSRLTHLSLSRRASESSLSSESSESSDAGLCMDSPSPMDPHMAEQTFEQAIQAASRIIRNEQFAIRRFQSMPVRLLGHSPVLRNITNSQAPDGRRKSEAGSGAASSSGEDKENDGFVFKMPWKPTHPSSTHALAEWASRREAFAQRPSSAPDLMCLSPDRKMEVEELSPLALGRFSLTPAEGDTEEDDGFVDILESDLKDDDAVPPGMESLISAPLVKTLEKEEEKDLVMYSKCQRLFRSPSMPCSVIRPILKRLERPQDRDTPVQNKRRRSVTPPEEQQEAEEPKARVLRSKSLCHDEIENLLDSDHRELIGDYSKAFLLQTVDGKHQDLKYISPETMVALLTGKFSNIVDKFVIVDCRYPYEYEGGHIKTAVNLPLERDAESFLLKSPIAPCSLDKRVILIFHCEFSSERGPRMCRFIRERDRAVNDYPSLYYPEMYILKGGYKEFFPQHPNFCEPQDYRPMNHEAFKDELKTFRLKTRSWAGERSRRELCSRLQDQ
Chain of UniProt P49336 (P49336 whole entry, looked up): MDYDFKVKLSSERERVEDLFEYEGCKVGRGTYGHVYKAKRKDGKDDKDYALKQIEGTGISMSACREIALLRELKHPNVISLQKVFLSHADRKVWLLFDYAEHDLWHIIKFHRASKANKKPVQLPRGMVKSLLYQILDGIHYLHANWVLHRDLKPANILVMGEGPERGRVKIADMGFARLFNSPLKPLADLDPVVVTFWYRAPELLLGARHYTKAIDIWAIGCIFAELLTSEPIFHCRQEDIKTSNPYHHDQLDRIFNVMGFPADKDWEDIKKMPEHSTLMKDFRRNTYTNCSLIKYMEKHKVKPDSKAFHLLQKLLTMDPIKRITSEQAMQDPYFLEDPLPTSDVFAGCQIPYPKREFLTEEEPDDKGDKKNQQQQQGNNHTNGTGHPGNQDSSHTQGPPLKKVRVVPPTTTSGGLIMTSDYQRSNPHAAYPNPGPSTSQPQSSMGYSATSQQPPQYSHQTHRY
Chain of UniProt P24863 (P24863 whole entry, looked up): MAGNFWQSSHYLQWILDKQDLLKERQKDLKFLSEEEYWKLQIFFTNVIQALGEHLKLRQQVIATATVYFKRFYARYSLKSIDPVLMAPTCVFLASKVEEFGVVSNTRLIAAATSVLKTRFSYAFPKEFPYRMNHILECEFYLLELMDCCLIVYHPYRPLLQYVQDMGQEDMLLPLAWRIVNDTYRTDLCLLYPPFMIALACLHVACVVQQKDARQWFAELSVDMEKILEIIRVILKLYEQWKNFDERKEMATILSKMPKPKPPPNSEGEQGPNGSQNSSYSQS
Chain of UniProt P11802 (P11802 whole entry, looked up): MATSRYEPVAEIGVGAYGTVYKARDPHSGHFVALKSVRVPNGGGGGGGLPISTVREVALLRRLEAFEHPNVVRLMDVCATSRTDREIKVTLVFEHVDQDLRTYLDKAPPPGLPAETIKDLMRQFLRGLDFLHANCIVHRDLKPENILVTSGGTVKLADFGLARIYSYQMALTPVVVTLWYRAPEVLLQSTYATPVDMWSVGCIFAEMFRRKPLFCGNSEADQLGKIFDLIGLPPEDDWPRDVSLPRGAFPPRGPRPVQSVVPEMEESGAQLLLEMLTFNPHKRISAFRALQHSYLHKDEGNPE
Chain of UniProt P16152 (P16152 whole entry, looked up): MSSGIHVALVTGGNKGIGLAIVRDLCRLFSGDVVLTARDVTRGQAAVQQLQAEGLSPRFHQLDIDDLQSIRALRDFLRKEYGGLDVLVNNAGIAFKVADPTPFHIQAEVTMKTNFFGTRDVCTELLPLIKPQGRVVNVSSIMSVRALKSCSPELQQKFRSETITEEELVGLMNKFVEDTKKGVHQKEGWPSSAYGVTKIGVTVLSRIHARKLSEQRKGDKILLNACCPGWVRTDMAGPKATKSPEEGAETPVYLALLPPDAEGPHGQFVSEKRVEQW
Chain of UniProt Q00537 (Q00537 whole entry, looked up): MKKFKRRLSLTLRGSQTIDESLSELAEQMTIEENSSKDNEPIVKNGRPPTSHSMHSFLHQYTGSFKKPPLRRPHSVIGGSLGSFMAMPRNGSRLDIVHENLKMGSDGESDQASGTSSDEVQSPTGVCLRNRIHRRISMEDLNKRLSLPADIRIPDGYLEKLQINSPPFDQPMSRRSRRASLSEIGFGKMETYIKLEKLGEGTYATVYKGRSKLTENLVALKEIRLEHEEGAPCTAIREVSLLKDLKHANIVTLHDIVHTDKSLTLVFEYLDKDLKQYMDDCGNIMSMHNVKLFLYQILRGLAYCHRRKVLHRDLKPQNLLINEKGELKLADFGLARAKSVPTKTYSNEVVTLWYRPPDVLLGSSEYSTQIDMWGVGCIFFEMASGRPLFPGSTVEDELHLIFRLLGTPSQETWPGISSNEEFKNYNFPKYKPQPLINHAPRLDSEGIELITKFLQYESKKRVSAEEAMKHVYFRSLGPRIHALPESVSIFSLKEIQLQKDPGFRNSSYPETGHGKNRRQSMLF
Chain of UniProt Q9NPF2 (Q9NPF2 whole entry, looked up): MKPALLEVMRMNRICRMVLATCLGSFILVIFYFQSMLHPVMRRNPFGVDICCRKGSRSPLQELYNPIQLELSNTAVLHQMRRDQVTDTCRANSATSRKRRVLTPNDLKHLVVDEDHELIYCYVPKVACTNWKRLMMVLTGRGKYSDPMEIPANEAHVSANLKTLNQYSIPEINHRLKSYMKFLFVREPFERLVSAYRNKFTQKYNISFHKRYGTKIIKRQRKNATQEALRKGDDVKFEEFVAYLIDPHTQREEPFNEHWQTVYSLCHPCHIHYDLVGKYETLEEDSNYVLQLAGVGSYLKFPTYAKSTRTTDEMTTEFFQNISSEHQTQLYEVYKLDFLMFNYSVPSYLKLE
Chain of UniProt Q8N668 (Q8N668 whole entry, looked up): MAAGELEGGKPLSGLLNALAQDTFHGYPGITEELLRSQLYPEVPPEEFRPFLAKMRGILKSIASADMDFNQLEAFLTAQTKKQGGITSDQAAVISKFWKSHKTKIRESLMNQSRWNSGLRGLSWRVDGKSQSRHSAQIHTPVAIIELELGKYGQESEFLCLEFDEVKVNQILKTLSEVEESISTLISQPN

Target	log2 fold change [1]	log2 fold change [2]	log2 fold change [3]	log2 fold change [4]	log2 fold change [5]	log2 fold change [6]	log2 fold change [7]	log2 fold change [8]	log2 fold change [9]	log2 fold change [10]	log2 fold change [11]	log2 fold change [12]	log2 fold change [13]	log2 fold change [14]	log2 fold change [15]	log2 fold change [16]	log2 fold change [17]	log2 fold change [18]	log2 fold change [19]	log2 fold change [20]
CPQ (UniProt Q9Y646)	-0.207 (active)	0	0.017	0.053	0.069	-0.046	0.012	-0.025	0.031	0.044	0.083	-0.01	-0.011	0.072	0.012	-0.043	0.038	-0.004	0.03	0.009
CNOT2 (UniProt Q9NZN8)	-0.002	0	0.048	-0.063	-0.035	0.01	-0.055	0.022	-0.063	0.054	-0.012	-0.014	-0.058	-0.087	-0.023	0.018	0.026	0.046	0.007	-0.058
CNOT4 isoform 6 (UniProt O95628)	-0.088	-0.036	-0.024	-0.042	-0.034	-0.003	0.021	0.033	0.027	0.023	0.033	-0.046	-0.074	-0.026	-0.009	0.052	0.038	0.023	-0.043	-0.037
CORO2A (UniProt Q92828)	0.021	0.015	-0.047	-0.052	-0.066	-0.049	-0.017	-0.255	-0.005	0.048	0.069	-0.027	-0.287 (active)	-0.085	-0.061	0.027	-0.114	-0.019	–	-0.212
CBR1 (UniProt P16152)	0	0.011	-0.012	0.003	-0.02	0.022	0.081	-0.031	-0.044	-0.01	-0.002	0.025	-0.029	0.037	-0.008	-0.041	0.033	-0.011	-0.039	0.235 (active)
CLPTM1L (UniProt Q96KA5)	-0.186	0.07	-0.103	0.009	-0.045	-0.016	-0.042	0.011	-0.056	0.02	-0.007	0.007	-0.148	-0.019	0.025	0.023	0.044	0.02	-0.072	0.002
CHEK1 (UniProt O14757)	-0.053	0.02	-0.05	-1.17 (active)	-0.064	0.002	0.021	-0.022	0.005	0.048	0.338 (active)	-0.225	-0.209	-0.032	0.02	0.037	0.094	-0.011	-0.064	-0.276 (active)
C9orf64 (UniProt Q5T6V5)	0.031	0.218	-0.045	-0.094	-0.197	-0.04	0.079	0.085	-0.163	0.282	0	-0.155	-0.338	-0.02	0.088	0.167	0.064	0.037	0.012	-0.106
CDK8 (UniProt P49336)	0.109	0.014	–	–	0.067	–	0.057	0.018	0	0.01	-0.038	0.011	0.036	0.014	-0.152	0.038	-0.002	0.175	0.036	-0.019
COMMD1 (UniProt Q8N668)	-0.162	-0.085	0.009	-0.179	–	-0.057	–	-0.087	-0.016	-0.069	-0.043	–	0.051	-0.069	0.008	-0.032	0.039	-0.021	-0.018	-0.065
CCNC (UniProt P24863)	0.031	0.055	–	–	-0.074	–	-0.091	-0.015	–	-0.016	-0.032	-0.105	-0.017	-0.033	0.04	-0.039	–	0.183	0.039	–
CDC25B isoform 4 (UniProt P30305)	0.081	-0.022	-0.513 (active)	-0.051	–	-0.206	0.095	-0.03	0.022	0.074	-0.04	-0.07	-0.157	0.088	0.047	0.071	0.115	0.054	0.014	-0.123
CHST11 (UniProt Q9NPF2)	-0.01	-0.117	0.049	-0.026	–	0.008	0.039	-0.249	-0.012	-0.064	-0.045	0.068	-0.181	0.139	-0.027	0.001	0.276	-0.044	0.013	0.054
CEBPZOS (UniProt A8MTT3)	0.066	0.014	0.039	0.021	0.009	-0.027	–	0.033	-0.044	0.121	–	0.022	-0.124	0.028	–	-0.03	-0.011	0.018	–	-0.056
CAV2 (UniProt P51636)	-1.25 (active)	-0.054	0.221	-0.082	0.033	0.008	–	–	0.136	0.066	-0.251	-0.041	0.027	–	-0.088	0.147	–	0.106	–	–
CKS2 (UniProt P33552)	-0.021	0.048	-0.008	-0.188	0.096	-0.222	–	–	-0.047	0.325	–	-0.021	-0.039	–	–	0.28	-0.092	0.065	–	-0.071
CDK4 (UniProt P11802)	0.022	–	-0.121	-0.042	-0.056	0.031	-0.084	-0.117	0.046	0.054	0.015	-0.293	-0.074	0.02	-0.006	–	0.076	0.193	0.184	0.005
CDK17 isoform 2 (UniProt Q00537)	0.117	0.039	–	–	-0.171	–	-0.07	–	0.037	-0.04	-0.066	-0.258	-0.04	-0.074	0.035	-0.114	-0.245	0.088	0.321	-0.083
